Test results as given in PubChem BioAssay (EPA / NIEHS).
Activity calls are given as the source filed them. How the source made its calls: active means hit-call score of the fitted dose curve at least 0.9, where 1 is the maximum; inactive means score below 0.9.

What follows are molecules tested on Glutathione S-Transferase (GSTA2), GSTA2 (gene 2939) (assay: LTEA_HepaRG_GSTA2: Life Technologies and Expression Analysis (LTEA) Assay for Glutathione S-Transferase (GSTA2) using HepaRG (AID 2283497)). Details: mRNA level, 48 h; actives raise or lower the signal.
In short: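 HepaRG, 48 h dosing, 8-pt half-log CRC from 100 uM, 0.5% DMSO vehicle, n=2; RNA → Fluidigm TaqMan qRT-PCR; GSTA2 vs ACTB/GAPDH/POLR2A; gain/loss fit vs DMSO.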

SMILES | outcome | AC50
Cc1c(COC(=O)[C@@H]2[C@H](/C=C(\Cl)C(F)(F)F)C2(C)C)cccc1-c1ccccc1 | inactive | –
Nc1c(Cl)c(Cl)nc(C(=O)O)c1Cl | inactive | –
CC(C)NC(=O)N1CC(=O)N(c2cc(Cl)cc(Cl)c2)C1=O | – | 25 µM (active)
Cn1c(-c2ccccc2)cc(-c2ccccc2)[n+]1C | – | 65.9 µM (active)
COC(=O)c1c(C(F)F)nc(C(F)(F)F)c(C2=NCCS2)c1CC(C)C | inactive | –
Clc1nc(Cl)nc(Nc2ccccc2Cl)n1 | inactive | –
COc1cc(OC)nc(NC(=O)NS(=O)(=O)c2ncccc2OCC(F)(F)F)n1 | inactive | –
Cc1cc(C)nc(Nc2ccccc2)n1 | inactive | –
O=c1n(Cl)c(=O)n(Cl)c(=O)n1Cl | inactive | –
CSC(=O)c1c(C(F)F)nc(C(F)(F)F)c(C(=O)SC)c1CC(C)C | – | 88.2 µM (active)
C=C(C)CN(CC)c1c([N+](=O)[O-])cc(C(F)(F)F)cc1[N+](=O)[O-] | inactive | –
CCOc1cc(C(C)(C)C)ccc1C1COC(c2c(F)cccc2F)=N1 (stereo unspecified) | inactive | –
O=C(Nc1ccccc1-c1ccc(Cl)cc1)c1cccnc1Cl | inactive | –
COP(=O)(OC)O/C(C)=C/C(=O)N(C)C | inactive | –
CC(C)Nc1nc(Cl)nc(NC(C)C)n1 | inactive | –
COP(=S)(OC)Oc1ccc([N+](=O)[O-])c(C)c1 | inactive | –
COP(=S)(OC)SCn1nnc2ccccc2c1=O | inactive | –
C=CCOC(=O)C(C)(C)OC(=O)c1cc(-n2c(=O)cc(C(F)(F)F)n(C)c2=O)ccc1Cl | inactive | –

SMILES | outcome | AC50
CNC(=O)N(C)c1nnc(C(C)(C)C)s1 | inactive | –
CCSC(=O)N1CCCCCC1 | inactive | –
CC(C)C1(C)N=C(c2ncccc2C(=O)O)NC1=O (stereo unspecified) | inactive | –
Nc1cnn(-c2ccccc2)c(=O)c1Cl | inactive | –
CC(C)N1C(=O)N(c2ccccc2)CSC1=NC(C)(C)C | – | 82.3 µM (active)
COC(=O)NS(=O)(=O)c1ccc(N)cc1 | inactive | –
Nc1c(Cl)c(F)nc(OCC(=O)O)c1Cl | inactive | –
Clc1cccc(C(Cl)(Cl)Cl)n1 | inactive | –
Cc1cnc(C2=NC(C)(C(C)C)C(=O)N2)c(C(=O)O)c1 (stereo unspecified) | inactive | –
CS(=O)(=O)c1ccc(C(=O)C2C(=O)CCCC2=O)c([N+](=O)[O-])c1 | inactive | –
O=C(O)c1c(Cl)ccc2cc(Cl)cnc12 | inactive | –
COC(=O)NC(=S)Nc1ccccc1NC(=S)NC(=O)OC | inactive | –
CNC(=O)Oc1cccc2ccccc12 | inactive | –
COC(=O)N(C(=O)N1CO[C@@]2(C(=O)OC)Cc3cc(Cl)ccc3C2=N1)c1ccc(OC(F)(F)F)cc1 | – | 51.3 µM (active)
CC(C)Oc1cccc(NC(=O)c2ccccc2C(F)(F)F)c1 | – | 50 µM (active)
CN=C=S | inactive | –
CCC(C)n1c(=O)[nH]c(C)c(Br)c1=O (stereo unspecified) | – | 50 µM (active)
CO/N=C(/C1=NOCCO1)c1ccccc1Oc1ncnc(Oc2ccccc2Cl)c1F | – | 28.4 µM (active)
